Experimental findings from PubChem BioAssay (NCI) are described below.

The panel holds about 83,000 compounds, 20% with a hit somewhere; the sample as a whole holds those more often.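 Cell lines were cultured in 96-well plates, exposed to a single compound concentration, and assessed for percent growth 48 hours later.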 A number with no mark means an inactive call. Calls of active or inactive are those of the source.

This assay relates to SW-620 colon. The assay can be described thus: NCI-60 one-dose screen, 48 h (100 = growth as untreated, 0 = no growth, -100 = all killed). Particulars: 10 µM unless noted. Here is the method: Growth inhibition of the SW-620 human tumor cell line is measured as a screen for anti-cancer activity. Cells are grown in 96 well plates and exposed to the test compound for 48 hours. Compounds are tested at a single concentration, which is 10^-5 M for most compounds. The reported endpoint is percent growth (GI% or GIPRCNT), where numbers from 0 - 100% represent growth inhibition, and numbers from -100% - 0 represent cell death. For example, a value of 40 represents 60% growth inhibition. A value of 0 means no net growth occurred over the course of the experiment. A value of -40 indicates 40% of cells at the beginning of the experiment died by the end of the experiment. A value of -100 means all cells are dead at the end of the experiment.
NCI-60 Human Tumor Cell Lines Screen was performed using the standard one-dose NCI protocol, which is described in more detail at https://dtp.cancer.gov/discovery_development/nci-60/default.htm.
Compounds with GIPRCNT values below 10 were considered active. Activity score was based on GIPRCNT using the following formula: […]
Score is 0 for GIPRCNT values of 100 or above, 50 for GIPRCNT values of 0, and 100 for GIPRCNT values of -100.
Take `CC(NCCC(c1ccccc1)c1ccccc1)c1ccccc1` (stereo not given): the growth was 36.7%. Next, `CC(C(=O)O)N1C(N)=NNC1c1ccccc1O` (stereo not given): 95.7%; `O=C(Nc1ccc(-n2cc(-c3ccncc3)c(-c3ccc(O)c(Cl)c3)n2)cc1)Nc1cc(C(F)(F)F)cc(C(F)(F)F)c1`: 73.9%. Next, `CCC1(C(N)=O)CC2C=CC1CC2` (stereo not given): 108%; `COc1ccc2c(c1)nnc1c3cccnc3[nH]c21`: -12.5% (active); `Cc1nc(-c2ccc(Cl)cc2)ccc1NC(=O)Nc1cccc(C(F)(F)F)c1`: 89.6%. Next, `CCOc1ccccc1C(=O)N1CCN(c2cc(Cl)cc(Cl)c2)CC1`: 22.9%; `Cc1cn(-c2nc3c(c(NCc4ccccc4)n2)COCC3)c2cccc(C(N)=O)c12`: 86.1% [0.5 µM].

Regarding `COc1cc(-c2nc3ccccc3s2)ccc1OCc1nc2n(n1)S(=O)(=O)c1ccccc1N2c1ccccc1`, the growth is 102%. Next, `CN(C)CCCOc1c(Br)cc(/C=C/C(=O)N(C)CCc2cc(Br)c(OCCCN(C)C)c(Br)c2)cc1Br`: 32%; `O=C(Nc1cccc(-n2ccc3c(NC(=O)c4ccccc4)ncnc32)c1)Nc1ccc(Cl)c(C(F)(F)F)c1`: 41.3%. Next, `C=C1C(=O)O[C@H]2[C@H]1CC/C(COC(=O)c1ccc(Br)cc1)=C\CC[C@@]1(C)O[C@@H]21`: -47.5% (active). Regarding `Nc1ncnc2c1c(-c1ccc(Oc3ccccc3)cc1)nn2C[C@H]1SSC[C@H]1O`, the growth is 69.2%. Take `NC(=O)C1=C[C@H]2[C@H]3C=C[C@@]2(O)C(=O)O[C@@H]3O1`: the growth was 40.3%. Next, `Cc1cc(SCc2ccc(Cl)cc2Cl)nc(SCc2ccc(Cl)cc2Cl)n1`: 101%; `Cc1ccccc1C[P+](c1ccccc1)(c1ccccc1)c1ccccc1`: 22.8%. For `FC(F)(F)c1cccc([Si](F)(c2cccc(C(F)(F)F)c2)c2cccc(C(F)(F)F)c2)c1`, the growth was 82%. Consider `c1ccc([Se]CCCN2CCN(CCC[Se]c3ccccc3)CC2)cc1`, for which the growth was 101%. Turning to `CCN(CC)CCC(C(=O)O)(c1ccccc1)c1ccccc1`, the growth was 97.9%. Consider `CCc1c(C)c2cc3nc(NCc4ccccc4)oc3c(C)c2oc1=O`, for which the growth is 95.8%. For `Cc1ccc(-c2nc3c(N=Nc4ccc(S(N)(=O)=O)cc4)c(N)nn3c(N)c2C#N)cc1`, the growth was 16.5%. Then `COc1cc(/C=C/C(=O)N2CCC=CC2=O)cc(OC)c1OC`, with 29.3%. Then `Clc1ccc2c(c1)nnn1c3ncccc3c(Br)c21`, with 78.9%. Next, `COc1ccc(/C=C/C(=O)c2ccc(Oc3ncnc4ccccc34)cc2)cc1OC`: 32.2%; `NC(=S)NNC1CCCCC1`: 99.7%; `CCCCOc1nc2ccc(Cl)cc2cc1/C=C/C(=O)/C=C/c1ccc(OC)cc1`: 107%. In the case of `CCCCN(CCCC)c1ccc(C(=N)c2ccc(N(C)C)cc2)cc1`, the growth was -85.2% (active). Then `Cc1ccc[n+](CC(=O)c2cccc3ccccc23)c1`, with 106%; and `Nc1ccc(S(=O)(=O)Nc2ccnn2-c2ccccc2)cc1`, with 101%; and `O=C(NCCNc1nccc(-c2c(-c3cccc(O)c3)nc3sccn23)n1)Nc1cccc(C(F)(F)F)c1`, with 30.3%. Next, `CCn1c(SCC(=O)c2ccc(Br)cc2)nnc1-c1cc2c([nH]c3ccccc32)c(-c2cccc(O)c2)n1`: 94.1%; `COc1ccccc1S(=O)(=O)Nc1ccc2c3c(cc(-c4cnn(C)c4)nc13)C(=O)N2C`: 63.2%; `COc1ccc2c(-c3ccc(F)cc3)c(C#N)c(=NC(C)=O)oc2c1`: 23%.

Take `COc1cc2c(/C=C3/C(=O)Nc4ccc(O)cc43)c(Cl)n(Cc3cc(OC)c(OC)c(OC)c3)c2cc1C`: the growth was 19.3%.

With `COc1ccc(C(=O)NC(=O)Nc2ccc3c(c2)NC(=O)/C3=C\c2[nH]c(C)c(CCC(=O)O)c2C)c(F)c1`, the growth was 38.5%.

Regarding `O=C(Nc1cccc([N+](=O)[O-])c1)c1ccc2ccccc2c1O`, the growth was 74%. `Nc1ncnc2c1c(C(F)(F)F)cn2[C@@H]1O[C@H](CO)[C@@H](O)[C@H]1O`: the growth is 5.25% (active). Next, `COc1cccc(/C=N/C(=S)NC2(C)C3CCC(C3)C2(C)C)c1O` (stereo not given): 78.9%. With `FC(F)(F)c1cn(CCN2CCOCC2)c2ncnc(Cl)c12`, the growth was 53.7%. Consider `CC(C)(C)OC(=O)NCc1cccc(N=C=S)c1`, for which the growth was 60.2%.
